Compound activity: PubChem, National Center for Advancing Translational Sciences (NCATS)
An excerpt weighted towards active compounds, which were near 10% of everything screened.
ELG1 repair inh = blocks ELG1-dependent DNA repair in HEK293T cells; HEK293T ELG1-luciferase reporter, luminescence, 16 h; DNA damage induced by 5-fluorouridine; 2.3% of 330,000 active; Potency, µM (highest dose often 46.1 µM), inactives show top-dose activity change, negative = inhibition, usual class: inhibitors; also: % is scaled to controls: 0 for no effect and ±100 for the full control effect; nearly all actives have a fitted effect of over 55% in size
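DMSO vehicle served as the neutral condition. Each well held 2,000 cells given 5-fluorouridine plus compound; after 16 hr at 37 °C/5% CO2, ONE-Glo was added and luciferase measured 30 min later.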
SW480 rerep = induces DNA re-replication in SW480 colon adenocarcinoma cells; SW480 DNA re-replication, Hoechst DNA content imaging, 48 h; Potency, µM (doses to about 46.1 µM), for inactives: at the top dose re-replication activation, actives largely listed as activators; 1.8% of 340,000 active; AID 624297; also: % of control where 0% means no effect; nearly all actives have a fitted effect of over 55% in size
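250 cells/well; 23 nL cpd via pin tool; 48 hr, 37 C, 5% CO2; Hoechst 40 min; imager read of total nuclear intensity, ex 405/em 500-530 nm.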
MCF10A rereplic = DNA re-replication induction in MCF 10a cells. AID 624296. MCF 10A DNA re-replication, Hoechst nuclear intensity, 48 h. 2.9% of 350,000 active. Potency, µM (titrated, usually from 46.1 µM), for the others: top-dose activity, positive = re-replication, actives largely listed as activators; also: % of control where 0% means no effect; nearly all actives have a fitted effect of over 50% in size
Gal4-VP16 FLuc = Gal4-VP16 reporter inhibition counter-screen; Drosophila S2 Gal4-VP16 UAS-luciferase, luminescence, 20 h; Potency, µM (highest dose often 53.6 µM), for the others: top-dose activity, negative = inhibition, most hits filed as inhibitors; 3.5% of 310,000 active; AID 2546;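 also: Gal4-VP16 expression switched on by copper sulfate through the metallothionein promoter; % is scaled to controls: 0 for no effect and ±100 for the full control effect; nearly all actives have a fitted effect of over 50% in size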
RORg inh = ROR gamma (mouse) transcription inhibition; 5.4% of 310,000 active; Drosophila S2 Gal4-RORgamma UAS-luciferase reporter, 20 h; AID 2551; Potency, µM (doses to about 53.6 µM), for the others: top-dose activity change, negative = inhibition, usual class: inhibitors; also: % is scaled to controls: 0 for no effect and ±100 for the full control effect; nearly all actives have a fitted effect of over 60% in size
Target sequence (P51450 whole entry, looked up, the tested form may be a part): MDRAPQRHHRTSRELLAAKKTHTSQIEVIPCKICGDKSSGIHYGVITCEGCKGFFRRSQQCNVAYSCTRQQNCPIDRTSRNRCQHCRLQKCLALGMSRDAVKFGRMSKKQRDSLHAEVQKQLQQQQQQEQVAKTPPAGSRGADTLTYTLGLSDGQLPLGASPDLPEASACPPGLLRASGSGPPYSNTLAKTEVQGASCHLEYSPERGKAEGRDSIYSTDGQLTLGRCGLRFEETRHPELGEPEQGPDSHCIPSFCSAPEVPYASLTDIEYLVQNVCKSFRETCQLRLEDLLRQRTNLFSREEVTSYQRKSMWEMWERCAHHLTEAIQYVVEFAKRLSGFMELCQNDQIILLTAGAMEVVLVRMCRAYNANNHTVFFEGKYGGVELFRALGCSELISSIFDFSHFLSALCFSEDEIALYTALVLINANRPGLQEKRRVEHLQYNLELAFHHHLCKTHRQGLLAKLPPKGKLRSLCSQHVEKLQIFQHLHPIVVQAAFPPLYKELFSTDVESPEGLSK
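Stable Schneider cell line, Gal4 DNA-binding domain fused to ROR gamma, UAS-luciferase. Cmpd 1 hr RT → CuSO4 700 uM final → 20 hr RT → luciferase reagent 10 min → luminescence.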
The depositor's hits bear a star; ? = inconclusive; · = no result shown; [ ] = another dose, or the depositor's remark. Calls follow the shape of the dose curve; as a rule, active = well fitted curve in the direction sought with a large enough effect; inconclusive = small, poorly fitted or top-dose-only effect, or another doubt; inactive = no such curve, though single readings can be large; an effect the other way counts as inactive or inconclusive. Potency is read from the fitted curve at half-maximal effect.

SMILES	ELG1 repair inh	SW480 rerep	MCF10A rereplic	Gal4-VP16 FLuc	RORg inh
Cc1ccc(NC(=S)NNC(=O)c2c(Cl)c(C)nn2C)cc1	-6.9%	-0.4%	?	?	3.98µM*
C[C@H](NC(=O)c1nc[nH]c1C(=O)NCC(=O)OC(C)(C)C)C(=O)OC(C)(C)C	1.8%	2.5%	-11.6%	?	12.6µM*
CCCc1ccc(-c2cc(C(=O)NN3CCOCC3)c3ccccc3n2)cc1	?	12.4%	25.8%	-16.7%	-11.2%
CCN(CC)CCn1c(NC(=O)c2ccc(C)cc2)nc2ccccc21	?	0.6%	1.9%	?	?
Cc1ccsc1CNC1C2CC3CC(C2)CC1C3 (centres undefined)	0.6%	0.0%	5.2%	-2.6%	9.2%
O=C(c1ccc(S(=O)(=O)Nc2ccccc2)cc1)N1CCC1	-4.3%	14.6µM*	-36.0%	·	·
COc1ccc(N2CC(C(=O)Nc3ccccc3N3CCCC3)CC2=O)c(OC)c1 (centres undefined)	-12.1%	20.6µM*	?	·	·
O=C(Cn1cc([N+](=O)[O-])nc1[N+](=O)[O-])N1CCN(c2ccccc2)CC1	?	?	4.3%	?	5.62µM*
COC(=O)Cc1ccc(NC(=S)NCCC(C)C)cc1	1.2%	-185.2%	-12.3%	?	10µM*
CCC(C(=O)OCC(=O)NCc1ccc2c(c1)OCO2)c1ccccc1 (centres undefined)	?	-15.9%	3.0%	·	·
CCn1cc(C(=O)N(C)c2ccc(OC)cc2OC)c2cc(OC)c(OC)cc2c1=O	14.6µM*	-4.4%	-2.2%	4.3%	-0.4%
CCCCCn1c(C(Cc2ccccc2)NC(=O)COC)nc2ccccc21 (centres undefined)	10.0%	2.3%	-6.5%	?	31.6µM*
COc1cccc2c1OC(=O)CC2c1ccc(C)cc1 (centres undefined)	·	·	·	2.6%[96.6 µM]	40.4%[96.6 µM]
CC(C)N1CCN(Cc2nc3c(s2)CCCC3)CC1CCO (centres undefined)	4.3%	-5.7%	-0.4%	-10.7%	-8.1%
COc1ccc(NS(=O)(=O)c2cc(NC(=O)c3ccc(=O)[nH]c3)ccc2C)cc1	?	4.6%	11.3%	·	·
CSc1nnc(-c2cc3c(s2)-c2ccccc2CC3)o1	?	-0.4%	?	-30.0%	1.26µM*
CC(C)C[C@H](NC(=O)c1nc[nH]c1C(=O)N[C@@H](CC(C)C)C(=O)OC(C)(C)C)C(=O)OC(C)(C)C	?	?	?	11.2µM*	?
C/C(CC(=O)NC1CCCC1)=N\NC(=O)C1CCCCC1	2.6%	1.1%	-45.5%	-2.5%	15.8µM*
O=[N+]([O-])c1cc2c(c3cccnc13)COCO2	·	-4.2%	?	·	·
Cn1c(SCC(=O)Nc2ccc3nc(SCC(=O)N4CCCC4)sc3c2)nnc1-c1ccccc1	20.6µM*	12.6%	24.6%	-13.5%	40.7%
CN(Cc1ccccc1)C(=O)c1cccc(NC(=O)Cc2cccc(NC(=O)C3CCN(C(=O)C4CCC4)CC3)c2)c1	·	6.6%	?	·	·
COc1ccc(-c2cc(-c3ccccc3)c(C#N)c(SCC(=O)O)n2)cc1	·	?	-0.2%	·	·
CCOC(=O)c1[nH]c(C)c(C(=O)NCc2ccc(Cl)cc2)c1C	-20.0%	4.5%	?	-6.5%	?
Cn1c(=O)c2c(nc(NC3CCCCC3)n2Cc2ccccc2)n(C)c1=O	?	-1.3%	20.1%	-9.2%	?
CC1(C)C(=O)Nc2ccccc2N1C(=O)COC(=O)c1ccc(Cl)c(S(=O)(=O)NCc2ccccc2)c1	20.6µM*	-7.1%	-0.5%	-0.2%	8.9%
SMILES	ELG1 repair inh	SW480 rerep	MCF10A rereplic	Gal4-VP16 FLuc	RORg inh
CCOC(=O)c1cccc(NC(=O)Cn2nc(C)n3cccc3c2=O)c1	8.6%	0.6%	-5.3%	-0.7%	1.3%
COc1cc(-c2nnc(NC(=O)c3ccco3)o2)cc(OC)c1OC	?	-0.5%	10.0%	·	·
Cc1ccc(-n2ccnc2SCC(=O)O)cc1C	0.0%	-3.2%	-0.4%	-0.6%	-11.3%
CCCCOc1ccc(-c2n[nH]c(=S)n2Cc2ccccc2)cc1	-16.0%	3.0%	?	?	1.58µM*
CC(=O)N(Cc1ccc(F)cc1)Cc1nc2ccccc2c(=O)[nH]1	3.0%	-2.1%	-0.4%	?	15.8µM*
Cc1cccc(NC(=O)CSc2nccn2Cc2ccco2)c1C	?	-3.2%	6.2%	7.5%	?
Cc1ccc(F)cc1NC(=O)c1sc2ncn(CC(=O)N3CCN(c4ccccn4)CC3)c(=O)c2c1C	-5.5%	9.2%	-0.3%	3.6%	-2.2%
Cc1ccc(NC(=S)N2CCC(c3nc4ccccc4s3)CC2)cc1C	-17.4%	-5.5%	-1.7%	11.2µM*	4.47µM*
Cc1sc2nc(COC(=O)c3c(F)cccc3F)[nH]c(=O)c2c1C	?	-4.8%	-55.8%	23.5%	12.6µM*
CCOC(=O)/C(=C/Nc1ccc(F)c(F)c1)[N+](=O)[O-]	-1.6%	3.1%	-2.0%	-3.9%	-2.3%
CN(C)c1ccc(-c2nn3c(-c4ccccc4Cl)nnc3s2)cc1	?	1.03µM*	?	-9.4%	-1.1%
CC(=O)Nc1ccc(/C(C)=N/Nc2nc(Nc3cccc4ccccc34)nc(N3CCOCC3)n2)cc1	7.31µM*	?	?	11.2µM*	5.62µM*
O=C(/C=C/c1ccc(F)cc1)NC(=S)Nc1ccccc1C(=O)NC1CCCCC1	17.8%	?	?	12.6µM*	?
O=C(COC(=O)c1ccc(F)c(S(=O)(=O)N2CCOCC2)c1)NCc1ccccc1	-5.9%	2.2%	-2.5%	·	·
Cn1c(O)c(N=NC(=O)c2ccccc2O)c2ccccc21	?	?	?	-24.6%	-40.7%
C=CCn1c(=O)c2c3c(sc2n2c(Nc4ccc(C(=O)OCC)cc4)nnc12)CCCC3	-17.2%	13µM*	10.7%	-6.2%	-13.1%
COc1cc(/C=C/C(=O)OCC(=O)N2c3ccccc3NC(=O)C2(C)C)cc(OC)c1OC	10.3µM*	-1.5%	9.6%	·	·
COc1ccc(Br)cc1CN1CCC(N2CCCC2)CC1	-2.7%	?	23.1µM*	-11.2%	15.7%
CSc1nnc(-c2ccccc2)o1	?	-2.7%	-1.3%	0.3%	-11.4%
CCOC(=O)c1c(C)[nH]c(C(=O)N/N=C\c2ccccc2O)c1C	?	5.17µM*	?	1.41µM*	1.58µM*
CC(=O)Nc1sc2c(c1C(c1ccccc1Cl)N1CCN(CCO)CC1)CCCC2 (centres undefined)	-2.2%	-1.0%	2.6%	-18.2%	19.8%
CCC(C)Cn1cnc2c(SCc3ccccc3F)nc(N)nc21 (centres undefined)	·	?	18.4µM*	·	·
Cc1cc(NC(=O)CSc2cc(Cl)ccc2Cl)n(-c2ccccc2)n1	25.9µM*	3.3%	8.1%	-4.9%	20.2%
CSCCC(=O)Nc1nc(-c2ccccn2)cs1	-14.1%	?	1.8%	-18.1%	12.6µM*
